Here are results for 6 molecules from PubChem BioAssay.

A short description of experiment [1]: kinase inhibitors against Plasmodium liver-stage infection, cell-based, known kinase inhibitor set, luminescence, hepatoma host viability (AID 624392; call rule not given here;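 note: infected cells incubated roughly two days before readout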). As to conditions: Plasmodium liver stage in hepatoma cells, luciferase luminescence, concentration not given here; liver cell % of control: measured here: host liver cell viability; parasite % of control: stronger effect = lower value.

The nature of experiment [2]: viability loss in pontine glioma line – cell-based, SU-DIPG-XXV, MIPE5.0, CellTiter-Glo, qHTS, dose response (AID 1347065; cut-off not given, nearly all actives have AC50 up to about 26 µM;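 note: cells exposed to compound for 48 hours before ATP readout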). The note with it: CellTiter-Glo ATP luminescence. On the technique in general: In ATP-based viability assays light output follows the ATP content of the culture.
Experiment [3] in a line: sensitizers of A549 cells to miR-34 induction, primary screen, imaging, A549 dox-inducible miR-34, nuclei and caspase counts (AID 1347080;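 active = compounds whose cell count with miR-34 switched on is under 0.7 times the count with it off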). As to conditions: A549 miR-34 inducible, Hoechst nuclei count, 48 h.
The nature of experiment [4]: modifiers of HSF1 nuclear foci, imaging, Selleck Cancer Library (AID 1347162; in the data active = plate-normalised HSF1 focus index below about 0.46). The note with it: human cells, at 10 µM; SSMD: measured here: HSF1 foci SSMD mean; cell count: measured here: cell number; plate-normalised HSF1 focus index: stronger effect = lower value.
Experiment [5] can be described thus: survival rescue of mitochondrial mutant cells in low glucose, primary screen, MELAS cybrids, Rieske KO mouse fibroblasts, CellTiter-Glo (AID 1508586;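 active = mean z-score across replicates of 1.96 or higher in either the MELAS or the Rieske mutant cell line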;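 note: z relative to plate mean and SD of compound and empty wells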).
Experiment [6] can be described thus: ovarian cancer cell viability with rucaparib, profiling panel, oncology-focused library, rucaparib conditional (AID 1508598). The note with it: patient-derived ovarian cancer cells, CellTiter-Glo viability, 144 h, stronger effect = lower value.
Experiment [7] is described as follows: JHH-DIPG-1 glioma cell viability, MIPE5.0 library, CellTiter-Glo luminescence, qHTS (AID 1347067; cut-off not given, nearly all actives have AC50 up to about 26 µM;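 note: cells exposed to compound for 48 hours before readout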). As to conditions: JHH-DIPG-1 glioma viability, CellTiter-Glo ATP luminescence.
Experiment [8] is described as follows: SU-DIPG-XXV glioma cell viability, MIPE5.0 library, qHTS (AID 1347068; cut-off not given, nearly all actives have IC50 up to about 30 µM). (In qHTS, concentration-response curves come from the screen itself.)

Several values for one entry are separate records, joined by “and”; a condition that tells them apart may be missing. Equal entries are not always repeated. Inconclusive results are not listed. Activity calls are given as the source filed them.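 Rule for the calls, unless noted: active = normalized viability below 100% at a tested concentration; inactive = the rest.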

As a reminder, the AC50 is the concentration giving half of the maximal activity seen. As usually defined, the viability is a read-out of living cells in per cent, often relative to untreated cells.

Take `S=C(NCc1ccc2c(c1)OCO2)N1CCN(c2ncnc3c2oc2ccccc23)CC1`: the liver cell % of control in experiment [1] is 79.8% and 74.8% and 83.5%. In experiment [1], the parasite % of control was 3.34% (inactive) and 4.31% (inactive) and 22.8% (inactive). Besides, in experiment [2], the AC50 is 18.6 µM (active). Also, the fold change in experiment [3] (stronger effect = lower value, cell number ratio, induced over uninduced) was 0.868 (inactive); in experiment [3] (measured here: relative caspase fold change +Dox/-Dox), 1.07. For the same molecule, the cell count in experiment [3] (measured here: total cells with miR-34 induction, stronger effect = lower value) worked out at 3980; in experiment [3] (measured here: total cells without miR-34 induction), 4580; in experiment [4], 7510. The molecule also gave an SSMD in experiment [4] of 2.08. For the same molecule, in experiment [4], the plate-normalised HSF1 focus index is 1.08 (inactive). The z-score in experiment [5] (MELAS cybrid survival, CellTiter-Glo 48 h, stronger effect = higher value) was -0.551 (inactive); in experiment [5] (Rieske KO mouse fibroblast survival, CellTiter-Glo 72 h), 0.864. Besides, the viability in experiment [6] (at 0.000305 µM, OCI-C5x cells, with rucaparib 10 µM, 100% = cells with rucaparib alone) is 112% (inactive); in experiment [6] (at 0.000305 µM, OCI-C5x cells, without rucaparib), 101% (inactive); in experiment [6] (at 0.000305 µM, OCI-P5x cells, with rucaparib 20 µM, 100% = cells with rucaparib alone) it was 89.7% (active); in experiment [6] (at 0.000305 µM, OCI-P5x cells, without rucaparib), 92.1% (active); in experiment [6] (at 0.00122 µM, OCI-C5x cells, with rucaparib 10 µM, 100% = cells with rucaparib alone), 117% (inactive); in experiment [6] (at 0.00122 µM, OCI-C5x cells, without rucaparib), 100% (inactive). Besides, the viability in experiment [6] (at 0.00122 µM, OCI-P5x cells, with rucaparib 20 µM, 100% = cells with rucaparib alone) is 96.6% (active); in experiment [6] (at 0.00122 µM, OCI-P5x cells, without rucaparib) it was 98.2% (active); in experiment [6] (at 0.00488 µM, OCI-C5x cells, with rucaparib 10 µM, 100% = cells with rucaparib alone), 109% (inactive); in experiment [6] (at 0.00488 µM, OCI-C5x cells, without rucaparib) it was 104% (inactive); in experiment [6] (at 0.00488 µM, OCI-P5x cells, with rucaparib 20 µM, 100% = cells with rucaparib alone), 97.2% (active); in experiment [6] (at 0.00488 µM, OCI-P5x cells, without rucaparib), 95.2% (active). The viability in experiment [6] (at 0.0195 µM, OCI-C5x cells, with rucaparib 10 µM, 100% = cells with rucaparib alone) was 105% (inactive); in experiment [6] (at 0.0195 µM, OCI-C5x cells, without rucaparib), 98.9% (active); in experiment [6] (at 0.0195 µM, OCI-P5x cells, with rucaparib 20 µM, 100% = cells with rucaparib alone), 109% (inactive); in experiment [6] (at 0.0195 µM, OCI-P5x cells, without rucaparib) it was 105% (inactive); in experiment [6] (at 0.0781 µM, OCI-C5x cells, with rucaparib 10 µM, 100% = cells with rucaparib alone), 115% (inactive); in experiment [6] (at 0.0781 µM, OCI-C5x cells, without rucaparib), 111% (inactive). The viability was 110% (inactive) in experiment [6] (at 0.0781 µM, OCI-P5x cells, with rucaparib 20 µM, 100% = cells with rucaparib alone); 101% (inactive) in experiment [6] (at 0.0781 µM, OCI-P5x cells, without rucaparib); 110% (inactive) in experiment [6] (at 0.313 µM, OCI-C5x cells, with rucaparib 10 µM, 100% = cells with rucaparib alone); 111% (inactive) in experiment [6] (at 0.313 µM, OCI-C5x cells, without rucaparib); 105% (inactive) in experiment [6] (at 0.313 µM, OCI-P5x cells, with rucaparib 20 µM, 100% = cells with rucaparib alone); 104% (inactive) in experiment [6] (at 0.313 µM, OCI-P5x cells, without rucaparib). For the same molecule, the viability was 118% (inactive) in experiment [6] (at 1.25 µM, OCI-C5x cells, with rucaparib 10 µM, 100% = cells with rucaparib alone); 107% (inactive) in experiment [6] (at 1.25 µM, OCI-C5x cells, without rucaparib); 103% (inactive) in experiment [6] (at 1.25 µM, OCI-P5x cells, with rucaparib 20 µM, 100% = cells with rucaparib alone); 103% (inactive) in experiment [6] (at 1.25 µM, OCI-P5x cells, without rucaparib); 128% (inactive) in experiment [6] (at 5 µM, OCI-C5x cells, with rucaparib 10 µM, 100% = cells with rucaparib alone); 129% (inactive) in experiment [6] (at 5 µM, OCI-C5x cells, without rucaparib). In addition, the viability in experiment [6] (at 5 µM, OCI-P5x cells, with rucaparib 20 µM, 100% = cells with rucaparib alone) is 101% (inactive); in experiment [6] (at 5 µM, OCI-P5x cells, without rucaparib), 101% (inactive).

For `CC1Cc2ccccc2N1C(=O)Cc1nc(N2CCOCC2)cc(=O)[nH]1` (configuration not stated), in experiment [7], the molecule was called inactive.

Regarding `COc1ccc2c(c1)C(c1ccc(F)cc1)=C(CN1CCCC1)CO2`, the molecule was called inactive in experiment [7] and in experiment [8].

As for `Cc1cccc(/C=N/Nc2cc(N3CCOCC3)nc(OCCc3ccccn3)n2)c1`, the molecule was called inactive in experiment [7].

As to `Cc1ccc2cc(-c3c(C)ccc(C(=O)c4c(-c5ccccc5)n(C)n(-c5ccccc5)c4=O)c3N)ccc2n1`, the molecule was classed as inactive in experiment [7] and in experiment [8].

Regarding `COCCOc1ccc(N2CCN(CCn3ncc4c3nc(N)n3nc(-c5ccco5)nc43)CC2)cc1`, the molecule was called inactive in experiment [7] and in experiment [8].
